Laboratory results reported in PubChem BioAssay (NCATS).
“And” between values parts separate entries of the source, which are not always exact repeats. Equal entries are not always repeated. Records with an inconclusive call do not appear. The source made the active and inactive calls. Unless noted, calls follow the shape of the dose curve; as a rule, active = well fitted curve in the direction sought with a large enough effect; inconclusive = small, poorly fitted or top-dose-only effect, or another doubt; inactive = no such curve, though single readings can be large; an effect the other way counts as inactive or inconclusive.

Legend:
[1] = Cell Viability - BJ (AID 421; calls by dose curve;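 also: potency is read from the fitted curve at half-maximal effect; cells exposed to compound for 40 hours at 37 °C before readout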); settings: BJ fibroblast viability, qHTS
Summary of the method: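 Cytotoxicity as drop in intracellular ATP (CellTiter-Glo, 20 min RT) after 40 hr compound exposure of BJ fibroblasts at 37 °C. Titrations scaled between DMSO and 100 uM tamoxifen, Hill-fitted for AC50.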

[2] = Cell Viability - HUV-EC-C (AID 542); settings: HUV-EC-C endothelial cell viability, qHTS; series mostly up to 92.2 µM;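 also: cells exposed to compound for 40 hours; % is scaled to controls: 0 for no effect and ±100 for the full control effect; nearly all actives have a fitted effect of over 35% in size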
Summary of the method: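 CellTiter-Glo luminescence measured ATP loss in HUV-EC-C cells (1000/well) after 40 hr compound exposure at 37 °C, in complete culture medium. Concentration-response data were Hill-fitted to give AC50.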

[3] = Cellular Toxicity (caspase-3) HUV-EC-C (AID 656); settings: HUV-EC-C cells, caspase-3 activation (apoptosis), vehicle = 0, 100 µM tamoxifen = 100%; series mostly up to 92.2 µM
Summary of the method: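 Read-out: luminescence proportional to caspase 3/7 activity, measured 20 min after adding Caspase-Glo 3/7 reagent. Cells (HUV-EC-C) had received compound for 16 hr at 37°C. Increases relative to DMSO and 100 uM tamoxifen gave concentration-response AC50 values.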

[4] = Cellular Toxicity (caspase-3) MRC-5 (AID 659); settings: MRC-5 cells, luminescence, normalized: DMSO 0%, 10 µM staurosporine 100%; series mostly up to 91.7 µM
Summary of the method: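 MRC-5 fibroblasts, 1500/well; 16 h cpd, 37 °C; Caspase-Glo 3/7, 1 h RT; lumi read. Norm: DMSO = 0%, 10 uM staurosporine = 100%. Hill-fit AC50 from qHTS conc-response.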

[5] = Cellular Toxicity (caspase-3) Mesangial (AID 660); settings: mesangial cells, normalized: DMSO 0%, 100 µM tamoxifen 100%; series mostly up to 91.7 µM;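 also: cells exposed to compound for 16 h before the caspase read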
Summary of the method: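 Caspase 3/7 activation measured by Caspase-Glo 3/7 luminescence (20 min, room temperature) following 16 h exposure of mesangial cells (1000/well); AC50 from Hill-equation fit, normalized to DMSO and 100 uM tamoxifen.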

[6] = Cellular Toxicity (caspase-3) SK-N-SH (AID 661); settings: SK-N-SH caspase-3 activation, qHTS; series mostly up to 91.7 µM
Summary of the method: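 Caspase 3/7 activation was read by luminogenic substrate cleavage after 16 hour treatment of SK-N-SH cells. Signal was scaled between DMSO and 10 uM staurosporine, and concentration-response data were fitted with the Hill equation for AC50.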

[7] = Cellular Toxicity (caspase-3) Hek293 (AID 664); settings: HEK293 caspase-3 activation, DMSO = 0%, 100 µM tamoxifen = 100%; at 92.2 µM (top of the series);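 also: cells exposed to compound for 16 h at 37 °C before readout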
Summary of the method: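 Concentration-response qHTS: caspase 3/7 activation measured by luminescent aminoluciferin substrate cleavage after 16 h compound exposure of Hek 293 cells. AC50 from Hill equation, with DMSO as basal and 100 uM tamoxifen as 100%.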

[8] = Cellular Toxicity (caspase-3) NIH 3T3 (AID 666); settings: NIH 3T3 caspase-3 activation, apoptosis/toxicity; series mostly up to 92.2 µM;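 also: caspase signal read after 16 h compound exposure; 0% = DMSO basal and 100% = 100 µM tamoxifen stimulation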
Summary of the method: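 Caspase-Glo 3/7 luminescence reported caspase activation in 1000 NIH 3T3 cells/well after 16 h compound exposure at 37 C. DMSO set basal and 100 uM tamoxifen set 100% stimulation; concentration-response modeled with the Hill equation for AC50.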

[9] = MultiTox-Fluor Cytotoxicity Assay - LYMP1-001 - Dead Cells (AID 946); settings: LYMP1-001 lymphoblastoid cells, dead-cell protease fluorescence; series mostly up to 92.2 µM
Summary of the method: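 Cytotoxicity as increased dead-cell protease fluorescence (bis-AAF-R110, 485/520 nm), read 60 min after MultiTox-Fluor reagent. Human lymphoblastoid line exposed 16 h; Hill-fitted AC50, with DMSO as 0% and 15 uM tetraoctylammonium bromide as 100%.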

[10] = Cell Viability - LYMP1-002 - Assay at 16 hr (AID 948); settings: LYMP1-002 lymphoblastoid cell viability; series mostly up to 92.2 µM;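 also: 0% = DMSO alone and full effect = 92 µM tetraoctylammonium bromide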
Summary of the method: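 Acute cytotoxicity is scored as a concentration-dependent fall in intracellular ATP in a human lymphoblastoid line (LYMP1-002) after 16 hr compound exposure at 37 C, measured by luciferase luminescence.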

[11] = MultiTox-Fluor Cytotoxicity Assay - LYMP1-003 - Live Cells (AID 962); settings: LYMP1-003 lymphoblastoid cells, MultiTox-Fluor live-cell protease fluorescence; series mostly up to 92.2 µM;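 also: 0% = DMSO only and full loss = 92 µM tetraoctylammonium bromide; cytotoxic hits lower the live-cell protease signal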
Summary of the method: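 Live-cell protease activity (GF-AFC substrate, 405/510 nm, 60 min at room temperature) after 16 h, 37 C compound exposure of human lymphoblastoid LYMP1-003 cells; concentration-response fitted to the Hill equation for AC50.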

[12] = Cell Viability - LYMP2-003 (AID 965); settings: LYMP2-003 lymphoblastoid cell viability; series mostly up to 92.2 µM;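 also: cells exposed to compounds for 24 h before reading; 0% = DMSO only and full effect = 92 µM tetraoctylammonium bromide; nearly all actives have a fitted effect of over 50% in size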
Summary of the method: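 Acute cytotoxicity is scored as a concentration-dependent drop in intracellular ATP, measured by luciferase luminescence in human lymphoblastoid cells treated for 24 hours at 37 C. AC50 values derive from Hill-equation modelling.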

[13] = Cell Viability - LYMP2-013 (AID 970); settings: LYMP2-013 lymphoblastoid cells viability; series mostly up to 92.2 µM;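 also: 0% = DMSO only and full inhibition = tetraoctylammonium bromide control; nearly all actives have a fitted effect of over 55% in size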
Summary of the method: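 qHTS cytotoxicity: ATP-dependent luminescence (CellTiter-Glo, 30 min room temperature) read after 24 h compound exposure at 37 C of 2500 LYMP2-013 lymphoblastoid cells per well. Concentration-response fitted with Hill equation to give AC50.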

[14] = Cell Viability - LYMP2-015 (AID 971); settings: LYMP2-015 lymphoblastoid cell viability; series mostly up to 92.2 µM;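 also: 0% = DMSO only and full effect = 92 µM tetraoctylammonium bromide; nearly all actives have a fitted effect of over 55% in size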
Summary of the method: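 Cytotoxicity readout: decrease in intracellular ATP (CellTiter-Glo luminescence) in 2500 LYMP2-015 lymphoblastoid cells/well after 24 h compound exposure at 37 C. Concentration-response data fitted with the standard Hill equation to give AC50.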

[15] = Cell Viability - LYMP2-017 (AID 972); settings: LYMP2-017 lymphoblastoid cell viability; series mostly up to 92.2 µM;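 also: cells exposed to compound for 24 hours at 37 °C; % is scaled to controls: 0 for no effect and ±100 for the full control effect; nearly all actives have a fitted effect of over 55% in size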
Summary of the method: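 CellTiter-Glo luminescence (cellular ATP, 30 min RT) measured cytotoxicity after 24 hr compound treatment at 37 C. Cells were a human lymphoblastoid line, LYMP2-017, plated at 2500/well and incubated 5 hr first; concentration-response fitted with Hill equation for AC50.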

[16] = Cell Viability - LYMP2-007 (AID 979); settings: LYMP2-007 lymphoblastoid cell viability; series mostly up to 92.2 µM;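 also: cells exposed to compound for 24 h before reading; 0% = DMSO only and the negative end = 92 µM tetraoctylammonium bromide; nearly all actives have a fitted effect of over 60% in size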
Summary of the method: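 AC50 values come from Hill-equation fits of luminescent intracellular ATP (CellTiter-Glo, 30 min, room temperature) following 24 h compound exposure at 37 C. Cells: LYMP2-007 lymphoblastoid line, 2500 per well, in complete culture medium.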

[17] = qHTS Assay for Identification of Small Molecule Inducers of Hypoxia Response (AID 2120; active = well fitted curve in the direction sought with a large enough effect in the signal ratio, with a control signal flat, not every such curve was filed as active; the % refers to the signal ratio; also: 0% is about no effect); settings: hypoxia response reporter cells, beta-lactamase ratio readout; series mostly up to 104 µM
Summary of the method: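 Reporter induction read as the CCF4 blue/green (460nm/530nm) emission ratio after 2.5 h dye loading at room temperature. ME-180 HRE-beta-lactamase cells received titrated compounds for 17 h at 37 degrees Celsius; AC50 values derived.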

[18] = molecular target: Peroxisome proliferator-activated receptor alpha (Homo sapiens) (UniProt Q07869); experiment: qHTS assay for small molecule agonists of the peroxisome proliferator-activated receptor alpha (PPARalpha) signaling pathway (AID 651778); settings: PathHunter PPARalpha complementation, chemiluminescence, 6 h; stronger effect = higher value; also: % of control where 0% means no effect
Summary of the method: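 Enzyme-fragment complementation assay in which ligand-bound PPARalpha translocates and forms an active enzyme that generates chemiluminescence. Cells were plated overnight, exposed to compound for 6 hr at 37 C, and then given detection reagent for 60 min at room temperature.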

[19] = qHTS assay for small molecule agonists of the antioxidant response element (ARE) signaling pathway measured by Nrf2-dependant transcriptional activity - cell viability counter screen (AID 720653; active = well fitted curve in the direction sought with a large enough effect in the repeat runs; an effect the other way counts as inactive or inconclusive; also: % is scaled to controls: 0 for no effect and ±100 for the full control effect); settings: ARE-bla HepG2 viability, CellTiter-Glo ATP luminescence, 16 h; stronger effect = lower value
Summary of the method: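 ARE-bla HepG2 cells treated with compounds for 16 h at 37C; this counter screen measures viability as intracellular ATP by CellTiter-Glo luminescence after 30 min at room temperature.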

[20] = qHTS assay for cell viability of the p53RE-bla HCT-116 cell line (AID 743292); settings: p53RE-bla HCT-116 viability, ATP luminescence, 16 h; series mostly up to 95 µM; also: % is scaled to controls: 0 for no effect and ±100 for the full control effect; nearly all actives have a fitted effect of over 55% in size
Summary of the method: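 Compound-exposed HCT-116 (p53RE-bla) cells, 4,000 per well, were kept 16 h at 37 C following a 5 h preincubation. Cell number was estimated from total ATP by CellTiter-Glo luminescence read after 30 min at room temperature.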

Sequence of Peroxisome proliferator-activated receptor alpha (Homo sapiens) (Q07869 whole entry, looked up, the tested form may be a part): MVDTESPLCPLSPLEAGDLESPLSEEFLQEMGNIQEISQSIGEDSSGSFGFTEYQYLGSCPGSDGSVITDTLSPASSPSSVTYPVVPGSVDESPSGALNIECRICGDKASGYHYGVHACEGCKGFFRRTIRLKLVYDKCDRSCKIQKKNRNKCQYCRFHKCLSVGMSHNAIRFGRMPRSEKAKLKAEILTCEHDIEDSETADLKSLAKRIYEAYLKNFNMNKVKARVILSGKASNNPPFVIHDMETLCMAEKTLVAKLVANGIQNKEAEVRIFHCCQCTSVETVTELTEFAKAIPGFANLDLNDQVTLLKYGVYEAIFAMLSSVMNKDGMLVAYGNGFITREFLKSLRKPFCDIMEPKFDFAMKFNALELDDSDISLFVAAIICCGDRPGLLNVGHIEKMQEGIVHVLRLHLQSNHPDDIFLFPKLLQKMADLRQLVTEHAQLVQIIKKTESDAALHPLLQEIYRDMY

O=[N+]([O-])CCO
inactive: Potency [1] > 92 µM | Potency [2] | outcome [3] | outcome [4] | outcome [5] | Potency [6] | caspase-3 activation [7] 0.0344% | Potency [8] | outcome [9] | outcome [10] | outcome [11] | Potency [12] | Potency [13] | Potency [14] | Potency [15] | Potency [16] | Potency [17] | max response [18] -2.47% | max response [19] -2% | Potency [20]

Nc1ccc2ccccc2c1
inactive: Potency [1] > 92 µM | Potency [2] | outcome [3] | outcome [4] | outcome [5] | Potency [6] | caspase-3 activation [7] 2.15% | Potency [8] | outcome [9] | outcome [10] | outcome [11] | Potency [12] | Potency [13] | Potency [14] | Potency [15] | Potency [16] | Potency [17] | max response [18] -2.41% | max response [19] -2.01% | Potency [20]

CC(C)(C)c1ccccc1O
inactive: Potency [1] > 92 µM | Potency [2] | outcome [3] | outcome [4] | outcome [5] | Potency [6] | caspase-3 activation [7] -1.2% | Potency [8] | outcome [9] | outcome [10] | outcome [11] | Potency [12] | Potency [13] | Potency [14] | Potency [15] | Potency [16] | Potency [17] | max response [18] -7.23% and -1.41% | max response [19] -8.15% and -10.7% | Potency [20]

O=[N+]([O-])c1ccc2c3c(cccc13)CC2
inactive: Potency [1] > 92 µM | Potency [2] | outcome [3] | outcome [4] | outcome [5] | Potency [6] | caspase-3 activation [7] 1.65% | Potency [8] | outcome [9] | outcome [10] | outcome [11] | Potency [12] | Potency [13] | Potency [14] | Potency [15] | Potency [16] | Potency [17] | max response [18] -11.3% and -0.119% | max response [19] 3.04% and 5.87% | Potency [20]

CCSC(=O)N1CCCCCC1
inactive: Potency [1] > 92 µM | Potency [2] | outcome [3] | outcome [4] | outcome [5] | Potency [6] | caspase-3 activation [7] 2.55% | Potency [8] | outcome [9] | outcome [10] | outcome [11] | Potency [12] | Potency [13] | Potency [14] | Potency [15] | Potency [16] | Potency [17] | max response [18] 3.66% and -1.17% | max response [19] -5.76% and -1.37% | Potency [20]

C=CCCC#N
inactive: Potency [1] > 92 µM | Potency [2] | outcome [3] | outcome [4] | outcome [5] | Potency [6] | caspase-3 activation [7] -0.209% | Potency [8] | outcome [9] | outcome [10] | outcome [11] | Potency [12] | Potency [13] | Potency [14] | Potency [15] | Potency [16] | Potency [17] | max response [18] -3.78% | max response [19] -16.2% | Potency [20]

ClCc1ccccn1
inactive: Potency [1] > 92 µM | Potency [2] | outcome [3] | outcome [4] | outcome [5] | Potency [6] | caspase-3 activation [7] 0.273% | Potency [8] | outcome [9] | outcome [10] | outcome [11] | Potency [12] | Potency [13] | Potency [14] | Potency [15] | Potency [16] | Potency [17] | max response [18] -1.73% and -0.41% | max response [19] -0.496% and -9.53% | Potency [20]

C=CC=O
inactive: Potency [1] > 92 µM | Potency [2] | outcome [3] | outcome [4] | outcome [5] | Potency [6] | caspase-3 activation [7] 0.46% | Potency [8] | outcome [9] | outcome [10] | outcome [11] | Potency [12] | Potency [13] | Potency [14] | Potency [15] | Potency [16] | Potency [17] | max response [18] -5.14% | max response [19] 9.03% | Potency [20]

O=[N+]([O-])c1ccc(Cl)cc1
inactive: Potency [1] > 92 µM | Potency [2] | outcome [3] | outcome [4] | outcome [5] | Potency [6] | caspase-3 activation [7] -0.181% | Potency [8] | outcome [9] | outcome [10] | outcome [11] | Potency [12] | Potency [13] | Potency [14] | Potency [15] | Potency [16] | Potency [17] | max response [18] -4.31% and 0.471% | max response [19] -7.74% and 0.776% | Potency [20]

Nc1c(Cl)cc([N+](=O)[O-])cc1Cl
inactive: Potency [1] > 92 µM | Potency [2] | outcome [3] | outcome [4] | outcome [5] | Potency [6] | caspase-3 activation [7] 6.24% | Potency [8] | outcome [9] | outcome [10] | outcome [11] | Potency [12] | Potency [13] | Potency [14] | Potency [15] | Potency [16] | Potency [17] | max response [18] -4.31% and -1.23% | max response [19] 8.8% and -9.21% | Potency [20]

NC1CCC(CC2CCC(N)CC2)CC1 (stereo not given)
inactive: Potency [1] > 92 µM | Potency [2] | outcome [3] | outcome [4] | outcome [5] | Potency [6] | caspase-3 activation [7] -0.935% | Potency [8] | outcome [9] | outcome [10] | outcome [11] | Potency [12] | Potency [13] | Potency [14] | Potency [15] | Potency [16] | Potency [17] | max response [18] -7.49% and -0.343% | max response [19] -9.14% and 3.44% | Potency [20]
